The text below walks through data of PubChem BioAssay (NCATS).

Records with an inconclusive call do not appear. Where a call stands in place of a potency, no number is given. The source made the active and inactive calls. Calls follow the shape of the dose curve; as a rule, active = well fitted inhibition curve with a large enough effect; inconclusive = small, poorly fitted or top-dose-only effect; inactive = no such curve, though single readings can be large or run the other way.
Potency is read from the fitted curve at half-maximal effect.

This assay in a line: BET inhibitor-based combinations targeting novel dependencies in MECOM-rearranged (r) AML: HNT-34 cell line (AID 2202234). Also: nearly all actives have a fitted effect of over 35% in size. The conditions noted are these: HNT-34 AML viability, CellTiter-Glo luminescence, 48 h; series mostly up to 46 µM. The source says: Ecotropic viral insertion site 1 (EVI1) is located on chromosome 3q26.2 as part of the MECOM (MDS and EVI1 complex) locus. Under normal hematopoiesis, EVI1 is a regulator of hematopoietic stem cell maintenance and self-renewal and EVI1 levels decrease as the cells differentiate. In approximately 5-10% of de novo acute myeloid leukemia (AML) EVI1 is aberrantly expressed, including Chromosomal inv(3)(q21;q26.2) or t(3;3)(q21;q26.2) alterations (MECOM-r) that account for about 50% of AML with EVI1 overexpression 31. AMLs with high levels of EVI1 have a poor prognosis and an overall survival time averaging between 10-14 months. EVI1 overexpression confers resistance in leukemia cells, highlighting the need to develop new targeted therapies for EVI1 overexpressing AMLs. Here, we performed an unbiased chemical drug screening by evaluating the single agent activity of a collection of 2,480 oncology-focused, approved and investigational drugs (NCATS Mechanism Interrogation Plates, MIPE v5.0) against a panel of seven AML cell lines. These included four MECOM-r cell-lines (AML-191, AML-194, UCSD-AML1 and HNT-34) and three non-MECOM-r AMLs (MV4-11, OCI-AML3 and SET-2). Exploiting the mechanistic redundancy built in the library, we identified target-level sensitivities in MECOM-r AML cells and relative activity as compared to other AML subtypes.
A collection of 2480 mechanistically annotated dugs (MIPE v5.0) was used to screen four 3q26.2 rearranged AML cell lines and three non-3q26.2 rearranged AML cell lines. This library purposely exploits redundancy by including multiple inhibitors of key onco-targets, while simultaneously encompassing mechanistic diversity, targeting more than 800 distinct mechanisms of action. Briefly, cells were seeded in 5 uL of growth media using a Multidrop Combi dispenser into 1536 well white polystyrene tissue culture treated plates (Corning) at a density of 500cells/well. For each cell-line, for each of the 2480 drugs in MIPE v5.0 library, an 11-point dose curve was generated via a 1536 pin-tool. Plates were incubated for 48 hr at standard incubator conditions, covered by a stainless steel gasketed lid to prevent evaporation. Cell viability was determined by luminescence based, Cell Titer Glo assay (Promega). In detail, 3 uL of Cell Titer Glo were added to each well and plates were incubated at room temperature for 15 min with a stainless-steel lid in place. Luminescence readings were taken using a Viewlux (PerkinElmer) with a 2 s exposure time per plate. Compound dose-response curves were normalized to DMSO and empty well controls on each plate. Quantitative drug activity data from dose-response curves was determined utilizing area Under the Curve (AUC) and Z-transformed AUC (Z-AUC, a mean-centering transformation applied to each individual cell-line screened).
On the technique in general: Cellular ATP, detected with luciferase, serves as a proxy for viable cell number.
For `C[C@@H](C1CC[C@@]2(O)C3=CC(=O)[C@@H]4C[C@@H](O)[C@@H](O)C[C@]4(C)[C@H]3CC[C@]12C)[C@H](O)CCC(C)(C)O` (stereo not given in full), the Potency result was “inactive”.
Consider `O=c1cccc2n1CC1CNC[C@H]2C1`, for which the Potency result is “inactive”.
`C=C(C)[C@H]1Cc2c(ccc3c2O[C@@H]2COc4cc(OC)c(OC)cc4[C@@H]2C3=O)O1`: the Potency was 0.833 µM (active).
Consider `C[C@]12CC[C@H](O)CC1=CC[C@@H]1[C@@H]2CC[C@]2(C)C(=O)CC[C@@H]12`, for which the Potency result is “inactive”.
As for `CC(=O)N1N=C(c2ccc(N)cc2)c2cc3c(cc2C[C@H]1C)OCO3`, the entry is “inactive”; as for `Cc1ccccc1-n1c(Cn2ncc3c(N)ncnc32)nc2cccc(C)c2c1=O`, “inactive”.
Take `COc1cc(C)[nH]c(=O)c1CNC(=O)c1c(C)n([C@H](C)C2CCOCC2)c2ccccc12`: the Potency entry is “inactive”.
Consider `COc1cc(C(=O)N2CC[C@@H](O)[C@@H](N)C2)cc2nc(-c3cc4ccccc4n3CC3CC3)n(C)c12`, for which the Potency entry is “inactive”.
As to `CNCC(O)c1ccc(O)cc1` (stereo not given), the Potency result is “inactive”.
As to `CCOC(=O)Nc1ccc(NCc2ccc(F)cc2)cc1N`, the Potency entry was “inactive”.
Regarding `CCOP(=O)(OCC)C(C)NC(=O)N(CCCl)N=O` (stereo not given), the Potency entry was “inactive”.
On to `CN1CCN(c2ccc([N+](=O)[O-])c3no[n+]([O-])c23)CC1`, for which the Potency was 18.6 µM (active).
Turning to `COC(=O)[C@]12CCC(C)(C)C[C@H]1[C@H]1C(=O)C=C3[C@@]4(C)C=C(C#N)C(=O)C(C)(C)[C@@H]4CC[C@@]3(C)[C@]1(C)CC2`, the Potency was 1.66 µM (active).
Turning to `COC(=O)[C@@]12OC[C@]34[C@H]([C@@H](O)[C@@H]1O)[C@@]1(C)CC(=O)C(O)=C(C)[C@@H]1C[C@H]3OC(=O)[C@H](OC(=O)/C=C(\C)C(C)C)[C@@H]24`, the Potency is 0.0042 µM (active).
With `C[C@@H]1CC[C@H]2[C@@H](C)C(=O)O[C@@H]3O[C@@]4(C)CC[C@@H]1[C@]32OO4`, the Potency is 14.8 µM (active).
With `Cc1[nH]ncc1-c1cc2nc([C@@H]3CC4CCN3CC4)[nH]c(=O)c2s1`, the Potency was 9.34 µM (active).
As for `Cc1ccccc1-n1c(Cn2cnc3c(N)ncnc32)nc2cccc(C)c2c1=O`, the entry is “inactive”; as for `C/C(=C\c1csc(C)n1)[C@@H]1C[C@@H]2O[C@]2(C)CCC[C@H](C)[C@H](O)[C@@H](C)C(=O)C(C)(C)[C@@H](O)CC(=O)O1`, 0.0083 µM (active); as for `C[C@@H]1CC[C@@]2(OC1)O[C@H]1C[C@H]3[C@@H]4CC=C5C[C@@H](O[C@@H]6O[C@H](CO)[C@@H](O[C@@H]7O[C@@H](C)[C@H](O)[C@@H](O)[C@H]7O)[C@H](O)[C@H]6O[C@@H]6O[C@@H](C)[C@H](O)[C@@H](O)[C@H]6O)CC[C@]5(C)[C@H]4CC[C@]3(C)[C@H]1[C@@H]2C`, 5.25 µM (active).
In the case of `CCN1CCN(C(=O)Cc2ccc(Nc3ncc(F)c(Nc4ccc(C(=O)Nc5ccccc5Cl)cc4)n3)cc2)CC1` it was 1.48 µM (active); in that of `O=c1[nH]c2ccccc2n1CCCN1CCC(n2c(=O)[nH]c3cc(Cl)ccc32)CC1`, “inactive”.
As for `CN1[C@H]2CC(O)C[C@H]1[C@H]1O[C@H]12` (stereo not given in full), the entry is “inactive”.
Consider `O=C(O)C(=O)c1cn(Cc2ccccc2)c2ccc(-c3ccc(OC(F)(F)F)cc3)cc12`, for which the Potency result was “inactive”.
Turning to `CCN1C[C@]2(OC(=O)c3ccccc3NC(C)=O)CC[C@H](OC)[C@@]34[C@H]5CC6[C@@H](OC)C[C@](O)(C(C[C@@H]23)[C@@H]14)[C@@]5(O)[C@@H]6OC`, the Potency entry is “inactive”.
In the case of `C[C@@H]1O[C@@H](O[C@H]2C[C@@H](O)[C@]3(CO)[C@H]4[C@H](O)C[C@]5(C)[C@@H](C6=CC(=O)OC6)CC[C@]5(O)[C@@H]4CC[C@]3(O)C2)[C@H](O)[C@H](O)[C@H]1O` it was 0.0934 µM (active); in that of `Clc1ccccc1C(c1ccccc1)(c1ccccc1)n1cccn1`, “inactive”.
Consider `O=C1CC[C@@]2(O)[C@H]3Cc4ccc(O)c5c4[C@@]2(CCN3CC2CC2)[C@H]1O5`, for which the Potency result is “inactive”.
`CC(C)c1cccc(C(C)C)c1O`: the Potency result is “inactive”.
As to `O=P1(NCCCl)OCCCN1CCCl` (stereo not given), the Potency entry is “inactive”.
In the case of `CC(C)C[C@H](CN)CC(=O)O`, the Potency entry is “inactive”.
For `CN[C@@H]1Cc2cccc3[nH]c(=O)n(c23)C1`, the Potency result is “inactive”.
On to `Cc1c(N)nc([C@H](CC(N)=O)NC[C@@H](N)C(N)=O)nc1C(=O)N[C@H](C(=O)N[C@@H](C)[C@H](O)[C@@H](C)C(=O)N[C@@H](C(=O)NCCc1nc(-c2nc(C(=O)NCCC[S+](C)C)cs2)cs1)[C@@H](C)O)C(O[C@H]1O[C@H](CO)[C@H](O)[C@@H](O)[C@H]1O[C@H]1O[C@H](CO)[C@@H](O)[C@H](OC(N)=O)[C@@H]1O)c1cnc[nH]1` (stereo not given in full), for which the Potency is 8.11 µM (active).
Regarding `COC[C@H]1OC(=O)c2coc3c2[C@@]1(C)C1=C(C3=O)C2CCC(=O)[C@@]2(C)C[C@H]1OC(C)=O` (stereo not given in full), the Potency was 5.9 µM (active).
In the case of `N=c1c2c(-c3ccccc3)c(-c3ccccc3)n(Cc3ccccc3)c2ncn1C1CCC(O)CC1` (stereo not given) it was 2.63 µM (active); in that of `CCC1(c2ccc(N)cc2)CCC(=O)NC1=O` (stereo not given), “inactive”; in that of `N[C@@H](Cc1ccc(N(CCCl)CCCl)cc1)C(=O)O`, 3.72 µM (active).
For `CC(C)(O)/C=C\C(=O)[C@](C)(O)[C@H]1[C@H](O)C[C@]2(C)[C@@H]3CC=C4[C@@H](C=C(O)C(=O)C4(C)C)[C@]3(C)C(=O)C[C@@]12C`, the Potency is 0.105 µM (active).
With `COCC1(CO)C(=O)C2CCN1CC2` (stereo not given), the Potency was 5.9 µM (active).
Take `C[C@]12CC[C@H]3[C@@H](CC[C@@]45O[C@@H]4C(O)=C(C#N)C[C@]35C)[C@@H]1CC[C@@H]2O`: the Potency entry is “inactive”.
On to `COC[C@H]1OC(=O)c2coc3c2[C@@]1(C)C1=C(C3=O)[C@@H]2CC[C@H](O)[C@@]2(C)C[C@H]1OC(C)=O`, for which the Potency was 5.25 µM (active).
